Screens as filed in PubChem.
Shown are actives, neighbours in structure and some others; about 7.3% of the full set was active somewhere.
Tau fluor cs: counter-screen for tau fibril formation inhibitors; tau K18 P301L Alexa594 fluorescence, heparin fibrillization; Potency, µM (series often up to 57.7 µM); actives 0.93% (n = 280,000); AID 1463; also: nearly all actives have a fitted effect of over 55% in size
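Human K18 P301L tau (15 uM unlabeled plus 0.24 uM Alexa 594-labeled, final) in 100 mM sodium acetate pH 7 was mixed with compound and 20 uM heparin and incubated 6 hr at 37 C.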
Tau fibril FP: blocks human tau fibril formation measured by polarization; Potency, µM (top dose mostly 57.7 µM), most hits filed as inhibitors; P10636; K18 P301L tau heparin fibrillization, Alexa594 FP, 6 h; actives 0.39% (n = 280,000); also: nearly all actives have a fitted effect of over 55% in size
Target sequence (P10636 561-689 P618L limits assumed): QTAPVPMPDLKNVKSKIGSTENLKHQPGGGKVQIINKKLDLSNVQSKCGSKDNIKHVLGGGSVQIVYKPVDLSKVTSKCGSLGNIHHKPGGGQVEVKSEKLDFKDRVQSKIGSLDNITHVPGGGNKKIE
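Quantitative HTS format: compounds meet 15 uM recombinant K18 P301L tau and Alexa 594-tau tracer in 100 mM sodium acetate pH 7; 20 uM heparin triggers fibrillization at 37 C over 6 hr; FP gives the signal.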
Tau fibril ThT: inhibitors of human tau fibril formation, thioflavin T binding; actives 2.1% (n = 270,000); P10636; recombinant tau K18 P301L (four-repeat tau fragment), heparin-induced fibrillization, ThT fluorescence; Potency, µM (series often up to 57.4 µM), actives largely listed as inhibitors; AID 1460; also: nearly all actives have a fitted effect of over 55% in size
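In this qHTS, human K18 P301L tau is incubated with compound and heparin for 6 hr at 37 C, and Thioflavin T fluorescence then reports fibril load.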
VP16 counter: inhibits Gal4-VP16 luciferase reporter, ROR gamma counter-screen. AID 2546. Potency, µM (series often up to 53.6 µM), hits mostly inhibitors. Drosophila S2 Gal4-VP16 UAS-luciferase, luminescence, 20 h. actives 3.5% (n = 310,000);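 also: Gal4-VP16 expression switched on by copper sulfate through the metallothionein promoter; nearly all actives have a fitted effect of over 50% in size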
RORgamma inh: blocks mouse ROR gamma transcriptional activity | P51450 | Drosophila S2 Gal4-RORgamma UAS-luciferase reporter, 20 h | Potency, µM (doses to about 53.6 µM), usual class: inhibitors | actives 5.4% (n = 310,000) | AID 2551; also: nearly all actives have a fitted effect of over 60% in size
Target sequence (P51450 whole entry, looked up, the tested form may be a part): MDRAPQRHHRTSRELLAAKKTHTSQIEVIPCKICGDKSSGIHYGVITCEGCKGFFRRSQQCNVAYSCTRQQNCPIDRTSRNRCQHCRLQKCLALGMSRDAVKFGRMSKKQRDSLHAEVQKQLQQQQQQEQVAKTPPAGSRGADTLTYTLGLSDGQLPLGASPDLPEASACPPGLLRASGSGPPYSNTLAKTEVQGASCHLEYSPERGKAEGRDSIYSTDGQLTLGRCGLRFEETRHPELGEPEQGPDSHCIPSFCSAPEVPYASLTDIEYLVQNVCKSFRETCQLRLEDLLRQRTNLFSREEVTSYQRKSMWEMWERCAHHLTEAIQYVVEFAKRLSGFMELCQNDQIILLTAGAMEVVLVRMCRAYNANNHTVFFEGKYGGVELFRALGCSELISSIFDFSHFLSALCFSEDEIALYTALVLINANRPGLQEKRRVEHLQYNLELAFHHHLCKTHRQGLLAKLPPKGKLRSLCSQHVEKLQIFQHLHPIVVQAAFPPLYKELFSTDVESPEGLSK
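A Gal4/UAS one-hybrid system in insect cells: metallothionein-promoter Gal4–ROR gamma fusion plus Photinus luciferase reporter. Copper sulfate 700 uM final, 20 hr ambient incubation, luminescent detection after 10 min with reagent.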
Numbers stand for hits; 0 = inactive; ? = inconclusive; - = no result given; [ ] = dose if it differs, or a comment. Calls follow the shape of the dose curve; as a rule, active = well fitted curve in the direction sought with a large enough effect; inconclusive = small, poorly fitted or top-dose-only effect, or another doubt; inactive = no such curve, though single readings can be large; an effect the other way counts as inactive or inconclusive.

SMILES	Tau fluor cs	Tau fibril FP	Tau fibril ThT	VP16 counter	RORgamma inh
CCOc1cc(/C=N\NC(=O)CC(=O)NCCc2ccccc2)ccc1O	0	0	0	0	0
O=C(CNc1cccc(Cl)c1)NNC(=S)NCc1ccccc1	0	0	0	0	14.1µM
O=C(COC(=O)c1ccc([N+](=O)[O-])s1)NCc1ccccc1	0	0	0	0	11µM
CCOc1ccc2nc(N/C(N)=N/C(=S)Nc3cccc(C)c3)nc(C)c2c1	0	0	?	3.55µM	1.58µM
CC(N=Cc1cc([N+](=O)[O-])ccc1O)c1ccccc1 (configuration not stated)	0	0	0	?	?
CCCCn1c(-c2csc(C(C)C)c2)n[nH]c1=S	0	0	0	?	4µM
NNc1nc(Nc2ccc([N+](=O)[O-])cc2)nc(N2CCCCCC2)n1	-	-	-	16µM	?
COc1cccc(/C=N/n2c(COc3ccccc3)n[nH]c2=S)c1OC	-	-	-	?	20µM
O=C(O)CCC(=O)c1ccc2c(c1)OCCO2	0	0	0	0	0
CCn1c(COc2ccc(C)cc2)nnc1SCc1nc2ccccc2[nH]1	0	0	0	?	13µM
C=C(C)Cn1c(=S)[nH]c2ccccc2c1=O	0	0	0	11µM	4µM
Cc1ccc(C)c(Cn2c3ccccc3c3cnn(CC(=O)NC(C)CCc4ccccc4)c(=O)c32)c1 (configuration not stated)	0	0	0	-	-
COc1ccccc1Nc1nc(N)nc(CSC(=S)N2CCC(C)CC2)n1	0	0	0	5.01µM	0.126µM
O=C(Nc1ncc(Cc2cccc(C(F)(F)F)c2)s1)c1ccc(-c2cccc([N+](=O)[O-])c2)o1	?	0	?	4.47µM	7.08µM
Cc1nn(C)c(C)c1CN(C)S(=O)(=O)c1ccc2ccccc2c1	0	0	0	5.01µM	?
CC(=O)Oc1oc(-c2ccccc2)nc1/C=N/c1ccccn1	0	0	0	0	0
NC(=S)N/N=C/c1coc2cc(Br)ccc2c1=O	?	0	15.8µM	0	0
CC(C)Oc1ccc(CNC(=O)CCCn2c(=O)c3cccn3c3ccccc32)cc1	0	0	?	-	-
CC1(C)CC(NC(=S)NCc2ccco2)CC(C)(C)N1	0	0	0	0	0
C/C(=N\NC(=O)CSCc1ccc([N+](=O)[O-])cc1)c1ccccc1O	0	0	?	2µM	0.32µM
COc1ccccc1/C=N/NC(=S)Nc1cccnc1	0	0	0	?	0.71µM
NC(=S)N/N=C/c1coc2ccc(Br)cc2c1=O	0	0	-	0	0
COc1ccc(N2Cc3cccc(C(=O)Nc4ccc(C)c(C)c4)c3C2=O)cc1	0	0	0	-	-
C/C(=N\NC(=O)C(C)n1nc(C)c([N+](=O)[O-])c1C)c1ccccc1O (configuration not stated)	0	0	0	0.18µM	0.14µM
Oc1ccc(/C=N/N(Cc2ccccc2)c2ccccc2)c(O)c1O	28µM[quencher]	?	28µM	0	0
SMILES	Tau fluor cs	Tau fibril FP	Tau fibril ThT	VP16 counter	RORgamma inh
CCC(O)C1CCN(C(=O)c2cc(COc3ccc4ncccc4c3)on2)CC1 (configuration not stated)	0	0	0	0	0
Cc1sc(-n2c(C)cc(/C=C3\SC(=S)NC3=O)c2C)c(C#N)c1C	?	0	?	?	?
CCC(=O)NNC(=S)NC(=O)c1ccc(C)cc1	0	0	0	17.8µM	3.16µM
O=C(O)c1cccc(NC(=S)NC(=O)c2ccc(-c3ccccc3)cc2)c1	0	0	0	0	0
Cc1ccc(C)c(-c2nnc(NC(=O)Cc3ccccc3)o2)c1	-	-	-	1.1µM	1µM
CCCCCCCCCCCCCCCC(=O)OCC(COC(=O)CCCCCCCCCCCCCCC)OC(=O)CCCCCCCCCCCCCCC	-	-	-	0	0
Cc1cc(C)n(-c2ccc(C(=O)Nc3ccc(C)c(S(=O)(=O)N(C)C)c3)cc2)n1	0	0	0	18µM	0
Cc1cccc(NC(=O)CSc2nnc(C)n2Cc2ccccc2)c1	0	0	0	0	0
COc1ccccc1NC(=O)Cc1csc(NC(=S)Nc2ccccc2)n1	?	?	0	3.16µM	1.12µM
CC(C)NC(=S)N/N=C/c1sc(N2CCCCC2)nc1-c1cccs1	?	?	0	?	1.4µM
Clc1ccc(C2=NNC(=NCC3CCCO3)SC2)cc1 (configuration not stated)	0	0	0	?	?
COCCn1c(-c2ccc(OC)cc2)cnc1SCC(=O)Nc1cccc2ccccc12	0	0	0	0	5µM
O=C(COC(=O)c1ccc(Cl)c([N+](=O)[O-])c1)NC1CCCC1	-	-	-	0	0
CCCCN=C1NN=C(c2ccc(C)c(C)c2)CS1	0	0	?	12.6µM	7.08µM
O=C1C2C3C=CC(C4CC34)C2C(=O)N1/N=C/c1ccc([N+](=O)[O-])o1 (configuration not stated)	0	0	0	10µM	13µM
CCC(C)(C)c1ccc(Oc2cccc(C(=O)O)c2)cc1	0	0	0	?	0
Cc1cc2nc(-c3ccccc3)cc(=O)n2[nH]1	0	0	0	?	12.6µM
Cc1c(CN2CCC(CO)(Cc3cccc(C(F)(F)F)c3)CC2)c2ccccc2n1C	0	0	?	8.9µM	7.1µM
O=C(N/N=C/c1cccs1)c1cccc(NC(=O)c2ccccc2Cl)c1	0	0	0	14.1µM	?
CCCc1cc(C(=O)NNC(=S)NCC2CCCO2)cs1 (configuration not stated)	0	0	0	0	0
COc1ccc2cc(C(N)=O)/c(=N\NC(=O)c3ccccc3)oc2c1	-	-	-	?	12.6µM
O=C(NNc1ncc(C(F)(F)F)cc1Cl)c1ccc(Cl)c(Cl)c1	0	0	0	?	11.2µM
COc1ccc(/C=N/NC(N)=S)cc1OC(=O)c1cccc2ccccc12	?	?	0	5.01µM	2.51µM
Cc1ccc(C2=NCN(c3ccc(C(=O)O)cc3)C(=S)N2)cc1	0	0	0	0	0
COc1ccc(-c2csc(NC(=S)NC(=O)c3ccccc3)n2)cc1Br	0	0	-	0	0
SMILES	Tau fluor cs	Tau fibril FP	Tau fibril ThT	VP16 counter	RORgamma inh
O=C(CSC(=S)N1CCOCC1)Nc1nccs1	0	0	-	0	0
Cc1cccc2c1-c1sc(C(=O)N3CCCCC3)cc1CO2	-	-	-	?	10µM
COC(=O)c1ccc(NC(=O)Cn2ccn3nc(-c4ccc(OC)cc4)cc3c2=O)cc1	0	0	0	-	-
C[C@@H]1Cc2c(O)c(O)cc(O)c2C(=O)O1	0	25µM	32µM	0	0
O=C(O)CCC(=O)N1CCc2c([nH]c3ccccc23)C1C(F)(F)F (configuration not stated)	-	-	-	0	0
COc1ccc(N2CCN(CCCNC(=O)c3cc(Nc4ccccc4OC)nc4ccccc34)CC2)cc1	8.91µM[quencher]	0	?	-	-
Cc1ccc2nc(N3C(=O)CNC3=S)sc2c1	0	?	?	3.5µM	1µM
C/C=C(/C)C(=O)O[C@H]1CC(C)=CC(=O)[C@@]2(C)CC[C@@](O)(C(C)C)[C@H]12	-	-	-	0	0
